Molecules are shown by their SMILES. Active and inactive are the calls of the source. How the source made its calls: active means hit-call score of the fitted dose curve at least 0.9, where 1 is the maximum; inactive means score below 0.9.

A short description of the assay: CEETOX_H295R_OHPROG: CeeTox H295R High-throughput Steroidogenesis Assay for OH-Progesterone (OHPROG) (AID 2283435). The following applies: actives raise or lower the signal. Here is the method: CEETOX_H295R is a cell-based, multiplexed-readout assay that uses H295R, a human adrenal gland cell line, with measurements taken at 48 hours after chemical dosing in a 96-well plate.CEETOX_H295R_OHPROG is one of 23 assay component(s) measured or calculated from the CEETOX_H295R assay. It is designed to make measurements of hormone induction, a form of inducible reporter, as detected with absorbance signals by HPLC-MS-MS technology.Data from the assay component CEETOX_H295R_OHPROG was analyzed into 1 assay endpoint. This assay endpoint, CEETOX_H295R_OHPROG, was analyzed with bidirectional fitting relative to DMSO as the negative control and baseline of activity. Using a type of inducible reporter, gain or loss-of-signal activity using HPLC-MS-MS was used to understand synthesis of 17alpha-hydroxyprogesterone in H295R cell line at 48hr of chemical exposure. To generalize the intended target to other relatable targets, this assay endpoint is annotated to the steroid hormone intended target family, where the subfamily is progestagens.
Cell culture and media preparation procedures were conducted in accordance with OECD Test No. 456 guidelines, with minor modifications. H295R cells (ATCC CRL-2128) were expanded for 5 passages and frozen in batches in liquid nitrogen. Prior to the steroidogenesis assay, H295R cells were thawed and passed at least 4 times. The maximum passage was 10. Cells were maintained in a 1:1 mixture of DMEM/F12 supplemented with 5ml/L ITS+ Premix (BD Bioscience) and 12.5 ml/L Nu-Serum (BD Bioscience). After seeding cells into 96-well plates at 50-60% confluency, cells were allowed to adhere overnight. Prior to chemical testing, culture medium was replaced with 175 uL medium containing 10 uM forskolin to stimulate steroidogenesis for 48 hours. Following prestimulation, forskolin medium was replaced with medium containing test chemical solubilized in DMSO (ensuring a final concentration of 0.1% DMSO). Test chemicals were incubated for 48 hours, then the medium was removed and split into 2 vials containing approximately 75uL each, and stored at -80 C prior to hormone analysis. For steroid quantification, media samples were shipped to OpAns, LLC (Durham, NC) on dry ice, and samples were thawed to room temperature prior to liquid-liquid extraction. Steroid hormones were extracted from media samples using methyl tertbutyl ether (MTBE). An extra derivatization with dansyl chloride was included for estrogen (estrone and estradiol) detection only. Steroid hormones were separated by HPLC, eluted using a reverse phase C18 gradient with electrospray positive ionization, followed by quantification by tandem mass spectrometry (MS/MS). Data were acquired on a MassHunter Workstation Acquisition version B03.01 (Agilent Technologies, Inc.) and processed using MassHunter Quantitative Analysis for QQQ. Accuracy was determined for each hormone analyte from 3 standards to determine upper and lower limits of quantification (ULOQ and LLOQ, respectively) using a 7-point standard curve. Precision and accuracy of the extraction and quantification methods were calculated as the percent relative standard deviation (%RSD) of the spiked standards and percent spiked standard recovered, respectively. […] Test medium was removed following chemical exposure, and cell viability was evaluated in the same wells by MTT. MTT procedures were as follows: after removal of test medium, 500 uL of 0.5 mg/ml of 3-[4,5-dimethylthiazol-2-y]2,5-diphenyltetrazoliumbromide solution was added to the cells. Following a 4-hour incubation at 37 C and 5% CO2 to allow formazan-crystal formation, the MTT solution was removed and blue formazan salt crystals were solubilized using 500uL anhydrous isopropanol with shaking for 20 minutes. Absorbance was read at 570 and 650nm using a Packard Fusion microplate reader. Background correction of absorbance units was used to determine percent change relative to controls. […]
Consider `Oc1ccc2ccccc2c1`, for which the concentration at half-maximal activity (AC50) was 13.8 µM (active). For `OC12N=C(c3ccccc3)SC1Cc1cc(Cl)ccc12` (centres undefined), the compound was called inactive.

Consider `CC(C)(C)c1cc(/C=C2\SC(N)=NC2=O)cc(C(C)(C)C)c1O`, for which the half-maximal activity concentration (AC50) was 0.67 µM (active). Still for that read-out and setting: with `CCCCOC(=O)c1ccc(O)cc1` the figure was 5 µM (active); with `Clc1ccccc1C(c1ccccc1)(c1ccccc1)n1ccnc1`, 0.0684 µM (active); with `COc1cccc([C@H](O)C2CCN(CCc3ccc(F)cc3)CC2)c1OC`, 19.7 µM (active). Regarding `O=C(O)Cn1c(=O)n(Cc2ccc(Br)cc2F)c(=O)c2ccc(Cl)cc21`, the result was inactive. Turning to `CCCCCCCCN(C)CCCCCCCC`, the AC50 is 50 µM (active). Consider `CO[C@H]1/C=C/O[C@@]2(C)Oc3c(C)c(O)c4c(O)c(c(/C=N/N5CCN(C)CC5)c(O)c4c3C2=O)NC(=O)/C(C)=C\C=C\[C@H](C)[C@H](O)[C@@H](C)[C@@H](O)[C@@H](C)[C@H](OC(C)=O)[C@@H]1C`, for which the call was inactive. Turning to `CC(=O)N1CCN(c2ccc(OC[C@H]3CO[C@](Cn4ccnc4)(c4ccc(Cl)cc4Cl)O3)cc2)CC1`, the AC50 was 0.49 µM (active). Regarding `CCCCCCCCOC(=O)c1cc(O)c(O)c(O)c1`, the result was inactive. Still for that read-out and setting: with `Clc1cc(Cl)c2c(c1)N=C1CCCCCN1C2` the entry was “inactive”.

Turning to `Cc1cc2c(cc1C(F)(F)F)N(C(=O)Nc1ccc(Oc3cccnc3C)nc1)CC2`, the half-maximal activity concentration (AC50) is 0.591 µM (active). For `CCCCCCCCCCCC[N+](C)(C)C`, the call was inactive.

On to `Cc1oc2c(NC(=O)c3c(Cl)cccc3Cl)cccc2c1C(C)(C)O`, for which the half-maximal activity concentration (AC50) was 3.07 µM (active). For `O=C(Nc1ccc(Cl)cc1)Nc1ccc(Cl)c(Cl)c1`, the half-maximal activity concentration (AC50) is 0.418 µM (active). For `Cc1ccc2oc(CN(Cc3ccccc3)C(=O)Nc3c(F)cc(F)cc3F)c(-c3ccc(Cl)cc3)c2c1`, the AC50 is 4.83 µM (active).

Regarding `O=C1c2ccccc2C(=O)N1CCc1noc(-c2ccc(CN3CCCCCC3)s2)n1`, the compound was classed as inactive.

In the case of `NC(=O)c1nc(-c2cccc(-c3cc(F)ccc3OCC(F)(F)C(F)(F)F)c2)n[nH]1`, the outcome was inactive. With `O=c1c(-c2ccc(O)cc2)coc2cc(O)cc(O)c12`, the AC50 was 30.5 µM (active). `Cc1c2ccccc2c(C)c2c1ccc1ccccc12`: the result was inactive. As for `CC(C)(c1cc(Br)c(O)c(Br)c1)c1cc(Br)c(O)c(Br)c1`, the AC50 was 4.41 µM (active).

Turning to `O=C1CCC(C2CCCCC2)CC1`, the AC50 is 76.8 µM (active).

For the compound `CN1C(=O)N(c2ccccc2Br)Cc2cnc(Nc3ccc4c(c3)OCC(CO)O4)nc21` (centres undefined), the call was inactive.

By AC50 is commonly meant the midpoint of the concentration-response curve, whichever way the signal moves.

The record behind these values is PubChem BioAssay (EPA / NIEHS).
